Data: PubChem BioAssay (NCI)
About 83,000 compounds went through this panel and 20% of them were active in at least one assay; those are over-represented in the sample as a whole.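 Single-dose data. Exposure time 48 hours. Values below 10 considered active.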 Values without a mark were called inactive. The source made the active and inactive calls.

Columns and labels:
Experiment in all cases: NCI-60 one-dose screen, 48 h (100 = growth as untreated, 0 = no growth, -100 = all killed)
Conditions in all cases: 10 µM unless noted
[1] = system: DU-145 prostate
[2] = system: K-562 leukemia
[3] = system: MALME-3M melanoma
[4] = system: MDA-MB-231 breast
[5] = system: RXF 393 renal
[6] = system: SF-268 CNS
[7] = system: SF-295 CNS
[8] = system: SF-539 CNS
[9] = system: UACC-257 melanoma

| Compound | growth [1] | growth [2] | growth [3] | growth [4] | growth [5] | growth [6] | growth [7] | growth [8] | growth [9] |
| --- | --- | --- | --- | --- | --- | --- | --- | --- | --- |
| Br/C(=N\Nc1nn[nH]n1)c1ccccc1 | 119% | 110% | 104% | 96.4% | 96.3% | 114% | 101% | 96.7% | – |
| Nc1cc(N)c2nc(-c3ccccc3)c(NCCc3ccc(Cl)c(Cl)c3)nc2c1 | -98.6% (active) | -16.9% (active) | -93.3% (active) | -71.1% (active) | -94.3% (active) | 0.859% (active) | -74.2% (active) | -96.7% (active) | 5.16% (active) |
| Oc1ccccc1/C=N/N=C/c1c(O)ccc2ccccc12 | 96.9% | 78.5% | 91.3% | 69.9% | 109% | 92.5% | 98.1% | 96.9% | 98.2% |
| CCOC(=O)C1=C(C(F)(F)F)NC(=O)NC1CN1C(=O)c2ccccc2C1=O (stereo not given) | 106% | 76.1% | 113% | 100% | 106% | 103% | 104% | 100% | 103% |
| CCOP1(=O)CC(C)=C(Cl)C(P(=O)(O)O)C1 (stereo not given) | 109% | 101% | 95.1% | 100% | 96% | 109% | 109% | 105% | 87.3% |
| C[C@H]1C[C@@H](n2cnc3c(N)nccc32)[C@H](O)[C@@H]1O | 84% | 69.6% | 110% | 89.9% | 7.03% (active) | 97.9% | 96.5% | 67.9% | 89.3% |
| O=C(Nn1cnc2ccccc21)N1CCCC1 | 102% | 94% | 92.2% | 94.2% | 109% | 117% | 98.7% | 91.8% | 101% |
| OC(c1ccccc1)(c1ccccc1)C(F)(F)F | 109% | 99.7% | 122% | 101% | 120% | 82.8% | 107% | 101% | 104% |
| COc1cc(N)c2nccc(C)c2c1OC | 100% | 92.1% | 95.8% | 91.2% | -4.59% (active) | 114% | 116% | 82% | 92.5% |
| O=C(Nc1ccc(Cl)cn1)C1(c2ccccc2)CCCCC1 | 86.5% | 67.1% | 112% | 87.7% | -1.25% (active) | 108% | 110% | 96.7% | 109% |
| Clc1ccc(I)c2ccccc12 | 111% | 102% | 97.6% | 110% | 113% | 101% | 102% | 105% | 101% |
| Cc1c(Cc2ccccc2)c(=O)oc2c(C)c(OCC(=O)n3nc(C#N)cc3N)ccc12 | 104% | 102% | 99.5% | 103% | 119% | 97.1% | 94.7% | 99.3% | 105% |
| COc1cc(NC(C)CCCN)c2nccc(C)c2c1OC (stereo not given) | 71.3% | 65% | 104% | 59.5% | 164% | 126% | 115% | 41.3% | 112% |
| O=C(CCCC(=O)Nc1ccc(Cn2nnc3cc(Cl)c(Cl)cc32)cc1)Nc1ccc(CN2N=NC3C=C(Cl)C(Cl)=CC32)cc1 (stereo not given) | 93.3% | 67% | 97% | 76.4% | 93.7% | 78.1% | 71.9% | 88.2% | 81.1% |
| CC(C)(C)C(=O)CCCCCCCC/C=C/CCCC(O)c1ccco1 (stereo not given) | 102% | 82.4% | 109% | 102% | 99.7% | 106% | 105% | 97.3% | 105% |
| CC(C)C(=O)c1ccc(Cl)s1 | 106% | 91.5% | 82.8% | 105% | 105% | 102% | 99.3% | 107% | – |

| Compound | growth [1] | growth [2] | growth [3] | growth [4] | growth [5] | growth [6] | growth [7] | growth [8] | growth [9] |
| --- | --- | --- | --- | --- | --- | --- | --- | --- | --- |
| CCCC(=O)NNc1[nH]c(-c2ccc(OC)cc2)cc1C(=O)OCC | 104% | 49.1% | 52% | 87.4% | 107% | 118% | 93.7% | 92.7% | 105% |
| Brc1c(-c2ccncc2)nc2n1CCS2 | 116% | 111% | 114% | 101% | 84.6% | 107% | 102% | 119% | 91.1% |
| CC1(C)CC(=O)C2=C(C1)Oc1nc(N)c(C#N)c(N)c1C2c1ccc(F)cc1 (stereo not given) | 95.7% | 85.9% | 117% | 88.7% | -1.27% (active) | 117% | 110% | 86.9% | 94.8% |
| COc1cc(OC)c2c(=O)cc(-c3ccccc3)oc2c1 | 111% | 98.4% | 97.2% | 97% | 99.8% | 104% | 93.8% | 108% | 97.8% |
| CCOC(=O)c1cc(-c2ccc(OC)cc2)[nH]c1NNC(=O)CCOC | 108% | 99.8% | 98.4% | 95% | 104% | 121% | 95.3% | 106% | 105% |
| CCOC(=O)c1ccc2n1CCCc1cnc(NC(C)=O)nc1-2 | 111% | 102% | 110% | 106% | 96.6% | 96.2% | 100% | 95.1% | 115% |
| CCCCCCCCCCCCCCCCCC(=O)Nc1ccc(O)cc1 | 103% | 96.6% | 94.1% | 86.3% | 99.6% | 84.2% | 106% | -16% (active) | – |
| O=C1C(=O)c2ccccc2C(O)=C1CCCc1ccc(C2CCCC2)cc1 | 40.5% | 19.2% | 84% | 56.5% | 57.9% | 47.6% | 27.3% | 22.9% | 40.7% |
| CCOC(=O)C1=C(C(F)(F)F)NC(=S)NC1CN1C(=O)c2ccccc2C1=O (stereo not given) | 115% | 101% | 92.9% | 90.2% | 113% | 101% | 93% | 104% | 110% |
| CCCCCCCCCC(C)NC(=O)CCl (stereo not given) | 102% | 97.3% | 93.8% | 93% | 101% | 95.1% | 99.8% | 99.9% | – |
| CCOC(=O)C1=C(c2ccccc2)NC(=O)NC1CN1C(=O)c2ccccc2C1=O (stereo not given) | 105% | 50.6% | 71.2% | 108% | 116% | 93.7% | 115% | 106% | 112% |
| COc1cc(/C=C/C(=O)c2ccc(F)cc2)ccc1OCCCCOc1cc2c(cc1OC)C(=O)N1CCCC1C=N2 (stereo not given) | -72.1% (active) | -23.9% (active) | -6.3% (active) | -15% (active) | -71.6% (active) | -12.4% (active) | -29.1% (active) | -61.9% (active) | 2.17% (active) |
| CCCC(C)c1cc(Cc2cc(Cl)cc(Cl)c2O)c(O)c(Cc2cc(Cl)cc(Cl)c2O)c1 (stereo not given) | 26.8% | 7.77% (active) | -22.2% (active) | -13.4% (active) | -10% (active) | 16.3% | -38.6% (active) | -3.24% (active) | -3.64% (active) |
| COc1ccccc1C(=O)Nc1cccc(-c2cc(=O)c3c(OC)c(OC)c(OC)cc3o2)c1 | 44.9% | 36.4% | 65.5% | 51.3% | 59% | 54.5% | 59.2% | 63.8% | 61.5% |
| COc1cc(CCNc2cnc3cc(N)cc(N)c3n2)cc(OC)c1 | 118% | 35.3% | 146% | 96.7% | 114% | 109% | 116% | 123% | 111% |
